Results: PubChem BioAssay
Values joined by “and” are separate entries in the source; they are usually repeats but may differ in a detail not shown here. Identical values can stand only once. Active and inactive are the calls of the source.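 The calls were made as follows, unless noted: active = z-score of at least 1.8 in each of two replicates, scored against plate mean and spread of sample wells; inactive = the rest.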

What was measured:
[1] = stimulators of nuclear beta-catenin in C2C12, primary screen, imaging, WNT3A-conditioned medium, mouse C2C12, NPC library (AID 1117326; in the data active = nuclear beta-catenin stimulation mostly above about 4.2%, no sharp cut-off; inactive = mostly below about 10%); settings: stronger effect = higher value
[2] = stimulators of insulin release from INS-1E, primary screen, cell-based, 5 mM glucose, NPC library (AID 1117329;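 active = compound raises insulin release from rat beta cells at 5 mM glucose, no numeric limit stated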); settings: rat INS-1E insulin secretion, at 10 µM, stronger effect = higher value
[3] = growth inhibition of GSK3B-pretreated HCT116 cells – cell-based, CellTiter-Glo, 0.2 to 20 µM (AID 1117336;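 active = compounds lowering colon cancer cell viability after pretreatment blocking the GSK3B kinase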); settings: HCT116 viability after GSK3B inhibitor, at 20 µM, stronger effect = higher value
[4] = inhibition of endothelial tube formation, primary screen, imaging, VEGF stimulated, CD31 staining, tube area, NPC library (AID 1117340;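 active = compound that reduces growth-factor-driven endothelial tube area in a mixed cell culture, no cutoff stated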); settings: VEGF-stimulated ADSC/ECFC co-culture, at 10 µM, stronger effect = higher value
[5] = glucagon-like peptide 1 release enhancers, primary assay, NCI-H716 cell line, NPC library (AID 1117341;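 active = compound raises GLP1 secretion from the human gut endocrine cells, with no numeric limit stated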); settings: NCI-H716 cells, at 10 µM, stronger effect = higher value
[6] = HCT116 colon cancer cell growth inhibition, primary screen, CellTiter-Glo luminescence, NPC library (AID 1117342;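 active = compounds that lower survival of HCT116 colon cancer cells in the luminescence readout, no numeric limit stated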); settings: at 20 µM (top of the series)
[7] = CellTiter-Glo luminescent readout of SW480 viability loss, NPC library primary (AID 1117343;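 active = compounds that lower viability of the colon cancer cells in the luminescence readout, with no numeric limit stated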); settings: CellTiter-Glo luminescence; at 20 µM (top of the series)
[8] = decreased DLD-1 cellular survival, CellTiter-Glo luminescent readout, NPC compound collection, primary HTS (AID 1117346;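 active = compounds that lower survival of DLD-1 colon cancer cells in the luminescence readout, no cutoff given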); settings: DLD-1 viability, CellTiter-Glo luminescence; at 20 µM (top of the series)
[9] = suppressors of polyQ aggregation in yeast, 75Q-TubU reporter (AID 1593); settings: Yeast 75Q polyglutamine aggregation reporter
[10] = inhibitors of mitochondrial cytochrome c release, biochemical, purified mitochondria (AID 1603); settings: stronger effect = lower value;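 also: mouse liver mitochondria challenged with calcium chloride; signal normalized to the plate average as 100%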
[11] = inhibitors of polyQ protein aggregation (AID 1604); settings: polyglutamine-induced protein aggregation inhibition assay; stronger effect = higher value; tested at 2.5 µM
[12] = biological target: 6-phosphogluconate dehydrogenase, decarboxylating (Homo sapiens) (UniProt P52209); assay: 6PGD enzyme inhibitors, primary screen, biochemical, human, recombinant enzyme, NADPH absorbance (AID 1159550;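 active = at least 20% inhibition of 6-phosphogluconate dehydrogenase activity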); settings: recombinant 6PGD, NADPH absorbance 341 nm; at 10 µM; stronger effect = higher value
[13] = differential killing of epithelial or mesenchymal cells, primary screen, imaging, PC-3E GFP, TEM4-18 mCherry, co-culture (AID 1345086;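 active = compounds killing one labelled cell type while sparing the other, by normalised counts and ratio limits, not self-fluorescent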;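 as to all read-outs here: cells exposed to compound for 72 h before imaging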;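 as to red/green cell ratio (normalised): normalised mesenchymal count divided by normalised epithelial count so high means epithelial killing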); settings: imaging cell counts, at 1 µM; for red/green cell ratio (normalised): actives lie on both sides
[14] = system: Aerobactin synthetase IucA (Klebsiella pneumoniae hvKP1); assay: Biochemical IucA enzyme inhibition primary screen of the Spectrum library (AID 1346200; call rule not given here;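 also: 100% = wells without compound and 0% = wells lacking enzyme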); settings: malachite green pyrophosphate, A620, at 8 µM, stronger effect = lower value
[15] = survival rescue of mitochondrial mutant cells in low glucose, primary screen, MELAS cybrids, Rieske KO mouse fibroblasts, CellTiter-Glo (AID 1508586;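 active = mean z-score across replicates of 1.96 or higher in either the MELAS or the Rieske mutant cell line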;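 also: z relative to plate mean and SD of compound and empty wells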)
[16] = biological target: NAD(+) hydrolase SARM1 (Homo sapiens) (UniProt Q6SZW1); assay: SARM1 TIR NADase inhibitors, cell lysate, NAD-Glo luminescence (AID 1508614;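 active = compound whose remaining NAD level is above about 45 nM, limit read from the data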;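 also: higher remaining NAD means stronger inhibition of SARM1 NADase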); settings: SAM-TIR HEK293T lysate NADase, at 1 µM, stronger effect = higher value
[17] = biological target: Mitogen-activated protein kinase 7 (Homo sapiens) (UniProt Q13164); assay: ERK5 transactivation activators in reporter cells, primary screen, cell-based, HTS (AID 1508626;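 active = luciferase signal above three times the same-plate solvent-only control wells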;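 also: luciferase driven by Gal4-ERK5 fusion binding five Gal4 sites before minimal TATA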); settings: HeLa Gal4-ERK5 transactivation, 18 h, at 5 µM, stronger effect = higher value
[18] = viability rescue of complex I mutant cybrids, primary screen, cell-based, galactose medium, ATP luminescence (AID 1645843); settings: complex I mutant cybrid cells, 72 h, stronger effect = higher value;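 also: positive z means more ATP and so rescue of galactose-driven cybrid death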
[19] = measured here: epithelial PC-3E GFP cell survival
[20] = measured here: mesenchymal TEM4-18 mCherry cell survival
[21] = MELAS cybrid survival, CellTiter-Glo 48 h, stronger effect = higher value
[22] = Rieske KO mouse fibroblast survival, CellTiter-Glo 72 h

NAD(+) hydrolase SARM1 (Homo sapiens), sequence (Q6SZW1 whole entry, looked up, the tested form may be a part): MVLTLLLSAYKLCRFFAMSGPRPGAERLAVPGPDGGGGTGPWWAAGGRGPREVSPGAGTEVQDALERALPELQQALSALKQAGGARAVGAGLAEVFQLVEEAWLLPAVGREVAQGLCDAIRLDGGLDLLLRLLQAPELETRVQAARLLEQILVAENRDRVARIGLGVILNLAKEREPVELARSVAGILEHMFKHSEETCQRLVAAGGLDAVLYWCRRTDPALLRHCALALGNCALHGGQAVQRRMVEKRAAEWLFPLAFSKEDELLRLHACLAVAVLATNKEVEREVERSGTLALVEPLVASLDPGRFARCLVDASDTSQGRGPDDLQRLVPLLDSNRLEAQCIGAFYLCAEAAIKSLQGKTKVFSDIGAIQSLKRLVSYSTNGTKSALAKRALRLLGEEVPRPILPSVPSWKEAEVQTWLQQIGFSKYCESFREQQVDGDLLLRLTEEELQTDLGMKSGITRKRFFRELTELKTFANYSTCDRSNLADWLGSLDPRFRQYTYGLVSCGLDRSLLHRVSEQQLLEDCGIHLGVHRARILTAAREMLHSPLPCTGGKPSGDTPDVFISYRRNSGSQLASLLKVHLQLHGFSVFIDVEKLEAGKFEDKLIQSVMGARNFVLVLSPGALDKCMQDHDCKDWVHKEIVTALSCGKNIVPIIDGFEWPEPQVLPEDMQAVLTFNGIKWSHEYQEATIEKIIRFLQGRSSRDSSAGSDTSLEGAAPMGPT
6-phosphogluconate dehydrogenase, decarboxylating (Homo sapiens), sequence (P52209 whole entry, looked up): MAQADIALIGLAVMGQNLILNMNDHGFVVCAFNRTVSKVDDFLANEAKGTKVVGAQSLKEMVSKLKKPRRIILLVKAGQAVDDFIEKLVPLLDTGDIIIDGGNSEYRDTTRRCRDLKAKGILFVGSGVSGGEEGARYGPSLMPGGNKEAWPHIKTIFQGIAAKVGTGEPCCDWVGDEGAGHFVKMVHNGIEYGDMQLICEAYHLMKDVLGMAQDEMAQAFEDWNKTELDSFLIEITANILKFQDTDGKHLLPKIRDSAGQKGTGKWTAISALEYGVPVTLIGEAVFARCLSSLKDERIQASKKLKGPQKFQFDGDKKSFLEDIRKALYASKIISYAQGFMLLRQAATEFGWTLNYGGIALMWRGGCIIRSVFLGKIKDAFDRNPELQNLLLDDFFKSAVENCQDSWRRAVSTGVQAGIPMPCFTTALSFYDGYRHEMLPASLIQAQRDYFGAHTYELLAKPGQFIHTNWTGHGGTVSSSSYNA
Mitogen-activated protein kinase 7 (Homo sapiens), sequence (Q13164 whole entry, looked up, the tested form may be a part): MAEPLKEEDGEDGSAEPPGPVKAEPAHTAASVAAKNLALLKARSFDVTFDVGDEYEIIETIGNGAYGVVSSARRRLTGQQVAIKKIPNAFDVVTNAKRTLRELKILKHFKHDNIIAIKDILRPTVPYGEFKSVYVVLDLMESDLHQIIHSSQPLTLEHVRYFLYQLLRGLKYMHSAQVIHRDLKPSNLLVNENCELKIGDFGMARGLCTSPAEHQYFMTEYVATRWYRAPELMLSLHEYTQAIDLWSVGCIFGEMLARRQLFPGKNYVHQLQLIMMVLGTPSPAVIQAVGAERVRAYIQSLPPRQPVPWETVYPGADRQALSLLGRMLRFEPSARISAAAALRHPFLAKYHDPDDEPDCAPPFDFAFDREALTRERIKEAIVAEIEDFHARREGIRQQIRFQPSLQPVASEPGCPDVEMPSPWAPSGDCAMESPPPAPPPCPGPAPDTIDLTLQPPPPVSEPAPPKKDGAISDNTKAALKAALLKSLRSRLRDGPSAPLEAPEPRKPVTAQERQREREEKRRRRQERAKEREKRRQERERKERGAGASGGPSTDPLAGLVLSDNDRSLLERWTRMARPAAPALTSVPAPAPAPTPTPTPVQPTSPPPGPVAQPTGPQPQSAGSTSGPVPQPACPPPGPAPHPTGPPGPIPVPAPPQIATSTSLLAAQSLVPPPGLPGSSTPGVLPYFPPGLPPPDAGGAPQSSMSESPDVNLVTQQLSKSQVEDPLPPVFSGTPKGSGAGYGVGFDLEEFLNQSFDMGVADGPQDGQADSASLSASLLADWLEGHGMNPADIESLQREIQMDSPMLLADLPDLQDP

Question: Which results are given for CCc1ccc(C2CCNCC2)cc1?
Answer: nuclear beta-catenin stimulation ([1]; at 10 µM): -1.4% (inactive); nuclear beta-catenin stimulation ([1]; stimulation, at 2 µM): -0.7%; insulin secretion stimulation [2]: 4% (inactive); viability decrease [3]: -2.8% (inactive); tube area decrease [4]: 1.2% (inactive); GLP1 secretion stimulation [5]: -5.6% (inactive); inhibition of viability [6]: 24.1% (inactive); viability decrease (inhibition) [7]: 9% (inactive); viability decrease (inhibition) [8]: -8.7% (inactive)

Question: Which score [9] does the source give for O=C(O)CCCc1ccc(N(CCCl)CCCl)cc1 here?
Answer: The score was -0.24.

Question: What about the cytochrome c release ratio [10] of the same molecule?
Answer: Its cytochrome c release ratio is 1.24.

Question: And the inhibition of aggregation [11]?
Answer: Its inhibition of aggregation is 81.4%.

Question: What about the nuclear beta-catenin stimulation ([1]; at 10 µM) of the same molecule?
Answer: The nuclear beta-catenin stimulation was 3.6% (inactive).

Question: What about the nuclear beta-catenin stimulation ([1]; stimulation, at 2 µM) of the same molecule?
Answer: The nuclear beta-catenin stimulation was -1.1%.

Question: And the insulin secretion stimulation [2]?
Answer: Its insulin secretion stimulation is -0.1% (inactive).

Question: And the viability decrease [3]?
Answer: Its viability decrease is 49.8% (inactive).

Question: And the tube area decrease [4]?
Answer: Its tube area decrease is 87% (active).

Question: And the GLP1 secretion stimulation [5]?
Answer: The GLP1 secretion stimulation was -0.8% (inactive).

Question: And the inhibition of viability [6]?
Answer: The inhibition of viability was 8.83% (inactive).

Question: What about the viability decrease (inhibition) [7] of the same molecule?
Answer: The viability decrease (inhibition) was 3.9% (inactive).

Question: And the viability decrease (inhibition) [8]?
Answer: The viability decrease (inhibition) was 2.6% (inactive).

Question: And the inhibition [12]?
Answer: Its inhibition is -1.4% (inactive).

Question: What about the red/green cell ratio (normalised) [13] of the same molecule?
Answer: Its red/green cell ratio (normalised) is 0.75 (inactive).

Question: What about the normalised cell number [13, 19] of the same molecule?
Answer: Its normalised cell number is 1.2.

Question: What about the normalised cell number [13, 20] of the same molecule?
Answer: Its normalised cell number is 0.9.

Question: And the activity remaining [14]?
Answer: Its activity remaining is 115% (inactive).

Question: And the z-score [15, 21]?
Answer: The z-score was -0.116 (inactive) and 0.451 (inactive).

Question: What about the z-score [15, 22] of the same molecule?
Answer: Its z-score is -0.284 and -0.412.

Question: What about the remaining NAD [16] of the same molecule?
Answer: The remaining NAD was 10 nM (inactive).

Question: And the luciferase signal [17]?
Answer: Its luciferase signal is 144 AU (inactive).

Question: What about the z-score [18] of the same molecule?
Answer: The z-score was -0.065 (inactive) and 0.565 (inactive).

Question: Which results are given for O=c1[nH]c2ccccc2n1C1CCN(CCCC(c2ccc(F)cc2)c2ccc(F)cc2)CC1?
Answer: score [9]: 1.1; cytochrome c release ratio [10]: 1.41; inhibition of aggregation [11]: 38.1%; nuclear beta-catenin stimulation ([1]; at 10 µM): 7.8% (inactive); nuclear beta-catenin stimulation ([1]; stimulation, at 2 µM): 0.2%; insulin secretion stimulation [2]: 0.4% (inactive); viability decrease [3]: 98.9% (active); tube area decrease [4]: 108% (active); GLP1 secretion stimulation [5]: -4.5% (inactive); inhibition of viability [6]: 99.6% (active); viability decrease (inhibition) [7]: 102% (active); viability decrease (inhibition) [8]: 99.3% (active); inhibition [12]: 13.7% (inactive); red/green cell ratio (normalised) [13]: 0.96 (inactive); normalised cell number [13, 19]: 1.24; normalised cell number [13, 20]: 1.19; activity remaining [14]: 128% (inactive); z-score [15, 21]: 0.83 (inactive) and 0.29 (inactive); z-score [15, 22]: 0.702 and -0.0813; remaining NAD [16]: 10 nM (inactive); luciferase signal [17]: 68 AU (inactive); z-score [18]: -1.29 (inactive) and -1.18 (inactive) and -2 (inactive)

Question: Which nuclear beta-catenin stimulation ([1]; at 10 µM) does the source give for C[N+](C)(C)CCOC(=O)C(O)(c1ccccc1)c1ccccc1 here?
Answer: The nuclear beta-catenin stimulation was -1.8% (inactive).

Question: And the nuclear beta-catenin stimulation ([1]; stimulation, at 2 µM)?
Answer: Its nuclear beta-catenin stimulation is -0.5%.

Question: And the insulin secretion stimulation [2]?
Answer: Its insulin secretion stimulation is 1.1% (inactive).

Question: What about the viability decrease [3] of the same molecule?
Answer: The viability decrease was 98.1% (active).

Question: And the tube area decrease [4]?
Answer: The tube area decrease was -29.2% (inactive).

Question: And the GLP1 secretion stimulation [5]?
Answer: The GLP1 secretion stimulation was -2.6% (inactive).

Question: What about the inhibition of viability [6] of the same molecule?
Answer: Its inhibition of viability is 96.5% (active).

Question: What about the viability decrease (inhibition) [7] of the same molecule?
Answer: The viability decrease (inhibition) was 98.8% (active).

Question: And the viability decrease (inhibition) [8]?
Answer: Its viability decrease (inhibition) is 102% (active).

Question: For O=c1[nH]c2ccccc2n1CCCN1CCC(n2c(=O)[nH]c3cc(Cl)ccc32)CC1, which nuclear beta-catenin stimulation ([1]; at 10 µM) is on record?
Answer: The nuclear beta-catenin stimulation was 3.1% (inactive).

Question: And the nuclear beta-catenin stimulation ([1]; stimulation, at 2 µM)?
Answer: Its nuclear beta-catenin stimulation is 0.9%.

Question: And the insulin secretion stimulation [2]?
Answer: Its insulin secretion stimulation is 41.9% (active).

Question: What about the viability decrease [3] of the same molecule?
Answer: Its viability decrease is -17.1% (inactive).

Question: And the tube area decrease [4]?
Answer: The tube area decrease was 12.9% (inactive).

Question: And the GLP1 secretion stimulation [5]?
Answer: The GLP1 secretion stimulation was 6.8% (inactive).

Question: And the inhibition of viability [6]?
Answer: Its inhibition of viability is 13.1% (inactive).

Question: And the viability decrease (inhibition) [7]?
Answer: The viability decrease (inhibition) was 13.8% (inactive).

Question: And the viability decrease (inhibition) [8]?
Answer: Its viability decrease (inhibition) is 15.8% (inactive).

Question: And the inhibition [12]?
Answer: Its inhibition is 2.55% (inactive).

Question: What about the red/green cell ratio (normalised) [13] of the same molecule?
Answer: The red/green cell ratio (normalised) was 1.2 (inactive).

Question: And the normalised cell number [13, 19]?
Answer: Its normalised cell number is 0.91.

Question: What about the normalised cell number [13, 20] of the same molecule?
Answer: The normalised cell number was 1.1.

Question: And the activity remaining [14]?
Answer: Its activity remaining is 117% (inactive).

Question: And the z-score [15, 21]?
Answer: The z-score was -0.488 (inactive) and -0.032 (inactive) and 1.25 (inactive).

Question: What about the z-score [15, 22] of the same molecule?
Answer: The z-score was 0.597 and -0.334 and 1.01.

Question: And the remaining NAD [16]?
Answer: The remaining NAD was 10 nM (inactive).

Question: What about the luciferase signal [17] of the same molecule?
Answer: Its luciferase signal is 44 AU (inactive).

Question: What about the z-score [18] of the same molecule?
Answer: Its z-score is -0.92 (inactive) and -0.455 (inactive) and -0.075 (inactive).
